Reference: PubChem BioAssay AID2315 (National Center for Advancing Translational Sciences (NCATS), 2010)
The campaign covered roughly 290,000 compounds. About 27,000 (9.3%) were called active. The sample holds actives, similar compounds and a random draw of the others, so the mix is not that of the screen. A number with no mark means an inactive call. Rule as the data show it: active = inhibition mostly above about 28% (no sharp cut-off); inactive = mostly below about 43%.

assay: A qHTS for Small Molecule Inhibitors of Shiga Toxin; conditions: Vero cells, Shiga toxin protein synthesis inhibition reporter; at 38.7 µM, hits give high values; also: 0% is about no effect

Question: With `O=C(NCCCn1ccnc1)C(=O)c1cn(CC(=O)N2CCCCCC2)c2ccccc12` as the compound, how does the inhibition read?
Answer: The inhibition was -6.62%.

Question: Which inhibition does the source give for `Cc1cc(C)c2c(Cn3ccnc3)cc(=O)oc2c1` here?
Answer: The inhibition was -6.18%.

Question: For `O=C(Oc1ccc([N+](=O)[O-])cc1)c1ccc2ccccc2n1`, which inhibition is on record?
Answer: The inhibition was -35.6% (active).

Question: Which inhibition does the source give for `Cc1ccc(S(=O)(=O)NCCCn2ccnc2)cc1C(=O)NC(C)C` here?
Answer: The inhibition was -5.57%.

Question: For `CCc1ccc(OC(C)C(=O)Nc2ccc(S(=O)(=O)Nc3cc(C)on3)cc2)cc1` (stereo unspecified), which inhibition is on record?
Answer: The inhibition was -9.78%.

Question: For `COc1cc(OC)cc(C(=O)NCCSCc2ccc(Cl)cc2)c1`, which inhibition is on record?
Answer: Its inhibition is -9.78%.

Question: With `CC1CCN(CC(=O)Nc2nccs2)CC1` as the compound, how does the inhibition read?
Answer: The inhibition was -4.28%.

Question: With `CCC1=Nc2cc(C(=O)NCCN3CCCC3)ccc2Sc2ccc(C)cc21` as the compound, how does the inhibition read?
Answer: The inhibition was -6.55%.

Question: Which inhibition does the source give for `N#Cc1ccc(/C=C2\CCn3c2nc2cc(C(=O)O)ccc2c3=O)cc1` here?
Answer: Its inhibition is -9.62%.

Question: For `O=C(Nc1ccc(S(=O)(=O)Nc2ncccn2)cc1)C12CC3CC(CC(C3)C1)C2`, which inhibition is on record?
Answer: Its inhibition is 17.2%.

Question: For `Cc1onc(-c2ccccc2Cl)c1C(=O)OCC(=O)c1ccccc1`, which inhibition is on record?
Answer: The inhibition was 71.6% (active).

Question: For `COc1ccc(NC(=O)c2cccc(NC(=O)c3ccco3)c2)c(OC)c1`, which inhibition is on record?
Answer: Its inhibition is 7.82%.

Question: Which inhibition does the source give for `COc1ccc(-n2ncc3c(N4CCCc5ccccc54)ncnc32)cc1` here?
Answer: The inhibition was 113% (active).

Question: With `Cc1ccc(CNC(=O)C2(C(F)(F)F)C/C(=C\CCO)CCCO2)o1` (stereo unspecified) as the compound, how does the inhibition read?
Answer: The inhibition was -7.08%.

Question: With `COC(=O)C1(C)CC1(c1ccccc1)c1ccccc1` (stereo unspecified) as the compound, how does the inhibition read?
Answer: The inhibition was -7.31%.

Question: With `COc1ccc(/C=N/n2nnnc2N)cc1OC` as the compound, how does the inhibition read?
Answer: Its inhibition is -3.85%.

Question: For `COc1cccc(-n2c(N)cc(=O)nc2SCC(=O)Nc2cc(C)on2)c1`, which inhibition is on record?
Answer: The inhibition was 13.4%.

Question: Which inhibition does the source give for `Cc1nn(-c2ccccc2)c(NC(=O)c2cccs2)c(-c2ccc(Cl)cc2)c1=O` here?
Answer: Its inhibition is 7.45%.

Question: Which inhibition does the source give for `CS(=O)(=O)N(CC(=O)N1CCOCC1)c1cccc(Cl)c1Cl` here?
Answer: Its inhibition is 1.97%.

Question: With `COC(=O)c1ccc(CN2C(=O)NC(c3ccccc3)(c3ccccc3)C2=O)o1` as the compound, how does the inhibition read?
Answer: Its inhibition is 21.7%.

Question: With `Cc1ccc(NC2CCCN(C(=O)CCc3cn[nH]c3)C2)cc1C` (stereo unspecified) as the compound, how does the inhibition read?
Answer: The inhibition was 9.62%.

Question: With `COc1cccc(S(=O)(=O)NCc2ccc(C(=O)NCc3ccccn3)cc2)c1` as the compound, how does the inhibition read?
Answer: Its inhibition is -7.83%.

Question: Which inhibition does the source give for `COc1cccc(COc2ccc(N(C)S(=O)(=O)c3ccccc3)cc2)c1` here?
Answer: Its inhibition is 26%.

Question: With `Cc1cccc(NS(=O)(=O)c2ccc(-c3cnc(C4CC4)o3)cc2)c1` as the compound, how does the inhibition read?
Answer: Its inhibition is 14.4%.

Question: For `Cc1ccsc1C(=O)N/N=C/c1ccc([N+](=O)[O-])cc1`, which inhibition is on record?
Answer: The inhibition was 64% (active).

Question: Which inhibition does the source give for `COc1ccc2[nH]c(C(=O)Nc3ccccc3Cl)cc2c1` here?
Answer: The inhibition was 46.8% (active).

Question: With `COc1ccc(C(=O)NC(=S)Nc2ccc(Cl)cn2)cc1OC` as the compound, how does the inhibition read?
Answer: The inhibition was 4.19%.

Question: For `O=C(CNC(=O)COc1ccccc1)NCCc1ccccn1`, which inhibition is on record?
Answer: Its inhibition is -6.4%.

Question: Which inhibition does the source give for `c1c2c(cc3sc(N4CCCCC4)nc13)OCCO2` here?
Answer: The inhibition was 14.5%.

Question: Which inhibition does the source give for `COc1ccc(C(C)C)cc1S(=O)(=O)Nc1ncn[nH]1` here?
Answer: The inhibition was -1.36%.

Question: Which inhibition does the source give for `C=CCN1C(=O)C(Cc2cccc(Cl)c2)S/C1=N/N=C/c1ccco1` (stereo unspecified) here?
Answer: Its inhibition is -3.82%.

Question: With `CC(C)=CCCC(C)CN1CCC(n2nccc2NC(=O)c2ccccc2)CC1` (stereo unspecified) as the compound, how does the inhibition read?
Answer: The inhibition was -5.43%.

Question: Which inhibition does the source give for `O=C(c1cc(-c2ccccc2O)on1)N1CCCC1` here?
Answer: The inhibition was 111% (active).

Question: For `OC(COc1ccc2ccccc2c1)CN1CCOCC1` (stereo unspecified), which inhibition is on record?
Answer: The inhibition was 26.8% (active).

Question: For `CC(NC(=O)c1cc(=O)[nH]c2ccccc12)c1ccc(F)cc1F` (stereo unspecified), which inhibition is on record?
Answer: Its inhibition is 9.23%.

Question: With `CN(C)C(=O)Cn1c(=O)n(S(=O)(=O)c2ccccc2)c2ccccc21` as the compound, how does the inhibition read?
Answer: Its inhibition is -3.04%.

Question: Which inhibition does the source give for `COc1ccccc1-c1nnc(SCC(=O)N2CC(C)CC(C)C2)o1` (stereo unspecified) here?
Answer: Its inhibition is -7.49%.

Question: With `Cc1ccc(C(C)C)cc1OCC(=O)Nc1ccccc1N1CCCC1` as the compound, how does the inhibition read?
Answer: The inhibition was 38.7%.

Question: Which inhibition does the source give for `Cc1cc(C)n(C(=O)CCNC(=O)c2ccccc2Cl)n1` here?
Answer: The inhibition was -4.34%.

Question: For `COc1ccccc1OCC(=O)O/N=C(\N)c1ccccn1`, which inhibition is on record?
Answer: Its inhibition is 55.8% (active).

Question: With `Cc1ccccc1N1CCN(CC(=O)NCc2ccc(Cl)cc2)CC1` as the compound, how does the inhibition read?
Answer: The inhibition was -5.06%.

Question: For `CCOC(=O)c1ccccc1NS(=O)(=O)c1c(C)nc2sccn2c1=O`, which inhibition is on record?
Answer: The inhibition was -9.62%.

Question: Which inhibition does the source give for `O=[N+]([O-])c1ccc2c(c1)Nc1nc3ccccc3nc1N2` here?
Answer: Its inhibition is 119% (active).

Question: Which inhibition does the source give for `O=C(CSc1nnc(-c2ccco2)n1CC1CCCO1)c1ccccc1` (stereo unspecified) here?
Answer: Its inhibition is 21.9%.

Question: For `O=C(c1cccc(Cl)c1)N1CCN(Cc2ccccc2)CC1`, which inhibition is on record?
Answer: Its inhibition is -19.8%.

Question: With `COC(=O)[C@@H](Cc1ccccc1)NC(=O)NCCc1ccccc1` as the compound, how does the inhibition read?
Answer: The inhibition was 15.6%.

Question: For `Cc1ccc(C(=O)NC(=S)Nc2ccc(N3CCOCC3)cc2)cc1`, which inhibition is on record?
Answer: Its inhibition is 30%.

Question: For `Cc1noc(C)c1C(=O)NCCc1ccc(S(N)(=O)=O)cc1`, which inhibition is on record?
Answer: Its inhibition is 10.5%.

Question: For `COc1ccc([N+](=O)[O-])cc1N(CC(=O)Nc1ccccc1C(=O)N1CCOCC1)S(C)(=O)=O`, which inhibition is on record?
Answer: The inhibition was -1.77%.

Question: For `CC(C)COC(=O)c1ccc(NC(=O)C2C3C=CC(C3)C2C(=O)O)cc1` (stereo unspecified), which inhibition is on record?
Answer: The inhibition was 77.2% (active).

Question: Which inhibition does the source give for `O=C(c1cc(COc2c(F)cccc2F)on1)N1CCSCC1` here?
Answer: Its inhibition is 100% (active).

Question: For `COc1ccc(CNc2nccs2)cc1`, which inhibition is on record?
Answer: The inhibition was -0.77%.

Question: With `CCOc1ccc2nc(Nc3nc4ccc(NC(C)=O)cc4s3)sc2c1` as the compound, how does the inhibition read?
Answer: The inhibition was 50.5%.

Question: Which inhibition does the source give for `CCOC(=O)c1c(C)[nH]c2c1-c1ccccc1C(=O)C2=O` here?
Answer: Its inhibition is 31.2%.

Question: For `O=C(Nc1cccc(Cl)c1Cl)c1ccccc1NC(=O)C1CC=CCC1C(=O)O` (stereo unspecified), which inhibition is on record?
Answer: The inhibition was 35.7% (active).

Question: For `O=C(Cc1cccs1)NCc1cccc(C(F)(F)F)c1`, which inhibition is on record?
Answer: The inhibition was 61.9% (active).

Question: Which inhibition does the source give for `COc1ccc(C(=O)NC2CCN(C(=S)Nc3ccccc3)CC2)cc1` here?
Answer: The inhibition was -2.02%.

Question: With `CCCCN(C)CCNC(=O)C1CCCN(S(=O)(=O)c2cccc3nsnc23)C1` (stereo unspecified) as the compound, how does the inhibition read?
Answer: The inhibition was -5.4%.

Question: With `Cc1c(NC(=O)Nc2cccc([N+](=O)[O-])c2)c(=O)n(-c2ccccc2)n1C` as the compound, how does the inhibition read?
Answer: Its inhibition is -5.21%.

Question: For `COC(c1ccccc1)(c1ccccc1)C(Oc1nc(C)cc(C)n1)C(=O)O` (stereo unspecified), which inhibition is on record?
Answer: Its inhibition is -2.84%.

Question: Which inhibition does the source give for `COCCOC(=O)c1[nH]c2c(c1C)C(=O)CC(c1ccc(OC)cc1)C2` (stereo unspecified) here?
Answer: The inhibition was 13.2%.
